# Test results: PubChem BioAssay
# Assay: binders from COS7 lysate, DM2A8 probe, primary screen, torsin A project, cell lysate, small-molecule microarray, fluorescence 635/667 (AID 1065)
# Conditions: higher = more signal, COS7 lysate expressing mutant human TOR1A
row,Structure (SMILES),composite z-score
1,COC(=O)C(CC#Cc1ccc2c(c1)[C@]1(C(=O)N2)[C@H](C(=O)N2CCN(c3ncccn3)CC2)[C@H]2C(=O)O[C@H](c3ccccc3)[C@H](c3ccccc3)N2[C@@H]1c1ccc(OCCO)cc1)C(=O)OC,1.21
2,COCCOC(=O)N1C(=O)[C@@]2(c3cc(C#CC4=CCCCC4)ccc31)[C@H](c1ccccc1OCCO)N1[C@H](c3ccccc3)[C@H](c3ccccc3)OC(=O)[C@H]1[C@@H]2C(=O)N1CCCCCCC1,0.107
3,CCOC(=O)C[C@H]1[C@H](OC(=O)c2ccc(C(=O)c3ccccc3)cc2)[C@@H](NC(=O)Cc2ccc(OC)cc2)c2cc(OCCCO)ccc2N1C(=O)c1ccccc1,0.135
4,C=CC[C@@]1(C(=O)N2CCOCC2)N=C(c2ccc(OCCCO)cc2)O[C@@H]1c1ccccc1CN=[N+]=[N-],0.326
5,NC(=O)NCC#Cc1ccc2c(c1)[C@]1(C(=O)N2)[C@H](C(=O)NC[C@H](O)c2ccccc2)[C@H]2C(=O)O[C@H](c3ccccc3)[C@H](c3ccccc3)N2[C@@H]1c1ccc(OCCO)cc1,0.699
6,C=C(COC)/C(=C/C[C@H](OC(=O)c1ccncc1)c1ccccc1OCCO)c1cnc2ccccc2c1,0.171
7,[N-]=[N+]=Nc1ccccc1C[C@]1(C(N)=O)N=C(c2ccc(OCCCO)cc2)O[C@H]1c1ccccc1N=[N+]=[N-],0.902
8,CN1C(=O)C2C=CC(C(O)c3ccccn3)N(N(c3ccccc3)c3ccccc3)C2C1=O (centres undefined),0.0014
9,NCCCCCCNC(=O)[C@@H]1C[C@@H]2C(=O)N[C@@H](CCCCN)C(=O)N2[C@@H]1c1cccc(OCCO)c1,1.81
